# Experimental data reported in PubChem BioAssay (NCI).
# This is part of a sample that, as a whole, favours compounds with a hit. Of some 83,000 tested, about 20% had one in any assay.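 The test compound was applied at a single concentration to cells in 96-well plates for 48 hours, and percent growth was recorded.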 Unmarked numbers belong to inactive results. The source made the active and inactive calls. How the source made its calls: active means growth percent below 10; inactive means the rest.
# What was measured:
# Test in all cases: NCI-60 one-dose screen, 48 h (100 = growth as untreated, 0 = no growth, -100 = all killed)
# Conditions in all cases: 10 µM unless noted
# T-47D breast = tested on: T-47D breast
# BT-549 breast = tested on: BT-549 breast
# MDA-MB-435 melanoma = tested on: MDA-MB-435 melanoma
# SW-620 colon = tested on: SW-620 colon
# MCF7 breast = tested on: MCF7 breast
# HCT-116 colon = tested on: HCT-116 colon
# HCC-2998 colon = tested on: HCC-2998 colon
# KM12 colon = tested on: KM12 colon
SMILES,growth (T-47D breast),growth (BT-549 breast),growth (MDA-MB-435 melanoma),growth (SW-620 colon),growth (MCF7 breast),growth (HCT-116 colon),growth (HCC-2998 colon),growth (KM12 colon)
COc1ccc2[nH]cc(-c3nc(-c4cn(C)c5c(Cl)nccc45)cs3)c2c1,11.6%,45%,6.78% (active),-5.25% (active),43.9%,43.9%,62%,32%
COc1ccc(/C=C2\COc3ccc(O)c(O)c3C2=O)cc1,6.94% (active),-6.78% (active),11%,6.34% (active),19%,10.8%,50.7%,8.91% (active)
CN1C(=O)/C(=C/c2cn(-c3ccccc3)nc2-c2ccccc2)SC1=S,96.1%,106%,99.5%,98.8%,83.6%,99.8%,115%,102%
COCCn1cc(-c2nc(-c3cc4cccnc4n3CCOC)cs2)c2cc(OC)ccc21,-10.5% (active),57%,91.4%,49%,5.4% (active),43%,28%,11.8%
O=C(Nn1c2c(sc1=NCc1ccccc1)C(=O)c1ccccc1C2=O)c1cc2ccc1CCc1ccc(cc1)CC2,35.1%,77.3%,-85.5% (active),77.5%,40%,55.9%,101%,74.8%
Nc1ncnc2c1N=C(c1ccc3c(c1)OCO3)CC(c1cccc(Nc3ccnc4cc(Cl)ccc34)c1)N2 (stereo not given),43.3%,74.5%,51.6%,25.4%,8.54% (active),6.7% (active),72%,30.5%
CC1=C(C(=O)OC(C)C)C(c2ccc3c(c2)OCO3)NC(=S)N1 (stereo not given),91.4%,96%,106%,107%,98.7%,95.6%,115%,108%
O=C1/C(=C\c2cn(-c3ccccc3)nc2-c2ccc(-c3cccs3)cc2)CCc2ccccc21,66.4%,70%,-24.6% (active),41.9%,38.3%,43.7%,79.8%,49.4%
CCNC(=O)c1[nH]cc(-c2ccccc2)c1-c1cc(OC)c2c(c1OC)OCO2,87%,98.4%,103%,97.6%,101%,90.7%,104%,121%
Cn1cc(-c2nc(-c3c[nH]c4ccncc34)cs2)c2ccccc21,12.4%,84.4%,-89.9% (active),-47% (active),4.55% (active),-63.4% (active),-52.3% (active),18.7%
COc1ccc2cc(-c3ccc(NC(C)=O)c(=O)o3)ccc2c1,87.3%,101%,107%,96.6%,89.9%,90.3%,102%,97%
CC1(C)CC2=C3C=C[C@@H]4[C@@]5(C)CCC(=O)C(C)(C)[C@@H]5CC[C@@]4(C)[C@]3(C)CC[C@@]2(C(=O)O)CC1=O,74.4%,41.5%,49.4%,66.9%,57.3%,64.6%,84.3%,78.3%
O=C1c2cccnc2C(=O)c2c1c(C(=O)NCCCN1CCCCC1)c1ccccn21,-48.6% (active),13.7%,-80.5% (active),-66% (active),-49.5% (active),-57.6% (active),-56.7% (active),-17.8% (active)
CCOC(=O)C1=C(NC)OCC1=O,110%,102%,110%,100%,103%,108%,102%,105%
O=C(Cc1ccccc1)Nc1nc(O)c(/C=C2\C(=O)C=Cc3ccccc32)s1,90%,98.9%,101%,95.7%,101%,90.1%,110%,106%
CCOC(=O)c1c(C)nc2c(c1N)CC(=O)N2Cc1cc(F)cc(Cl)c1,76.3%,96.3%,92%,103%,84.9%,79.9%,113%,97%

SMILES,growth (T-47D breast),growth (BT-549 breast),growth (MDA-MB-435 melanoma),growth (SW-620 colon),growth (MCF7 breast),growth (HCT-116 colon),growth (HCC-2998 colon),growth (KM12 colon)
COc1ccc(C(=O)C2C(c3ccc(OC)cc3)CN(C)C23C(=O)Nc2ccccc23)cc1 (stereo not given),85.8%,105%,97.6%,95.2%,98.8%,84.4%,88.4%,93.9%
CN(Cc1ccc(C(F)(F)F)cc1)CC(O)C(=O)Nc1ccc(Cl)cc1 (stereo not given),18.4%,56.1%,-4.56% (active),-41.5% (active),-23.4% (active),-94.3% (active),-48.2% (active),-36.1% (active)
CC(=O)n1nc(C(=O)OC(C)C)c2cc(C)c(C)cc21,88.7%,98.2%,98.6%,98.8%,90.8%,83.8%,105%,105%
O=C(OCc1ccc2cccc(O)c2n1)N1CCN(C(=O)c2cc3cc(F)ccc3[nH]2)CC1,-68.3% (active),-57.4% (active),-89.8% (active),-62.8% (active),-28% (active),-78.8% (active),-4.94% (active),-48.1% (active)
Brc1c2c(c(Br)c3ccccc13)CCCC2,84.4%,112%,111%,103%,96%,91.4%,110%,102%
CC(C)CCC[C@@H](C)[C@H]1CC[C@H]2[C@@H]3CC=C4C[C@@H](C(C(=O)O)C(=O)O)CC[C@]4(C)[C@H]3CC[C@]12C,-13.8% (active),-22.6% (active),-55.6% (active),-39.7% (active),1.84% (active),-61.3% (active),-47.5% (active),-74.4% (active)
COC(=O)c1c2c(c[n+]([O-])c1C)C(=O)C(NCc1ccccc1)=CC2=O,-31.8% (active),-88.7% (active),-93.7% (active),-19% (active),-58.3% (active),1.8% (active),–,-0.692% (active)
Cc1ccc(CNc2ccc(Cl)cc2NCc2ccc(C)c(O)c2)cc1O,11.3%,39.9%,30.9%,25.9%,9.21% (active),24.4%,22.7%,-1.46% (active)
C=C(C)[C@@H]1CC[C@]2(C(=O)N3CCN(C)CC3)CC[C@]3(C)[C@H](CC[C@@H]4[C@@]5(C)CC(=C/c6ccncc6)/C(=N/O)C(C)(C)[C@@H]5CC[C@]43C)[C@@H]12,71.9%,82.7%,86.6%,72.8%,66.8%,56.1%,82.7%,72.1%
O=C(CI)NC1Oc2ccccc2-c2oc(=O)c(-c3ccccc3)cc21 (stereo not given),-42.4% (active),-55.7% (active),17.9%,-48.3% (active),-53.3% (active),-37.5% (active),78.2%,2.37% (active)
CCCCOC(=O)OCc1cc(=O)c(O)co1,90.8%,110%,102%,103%,94.5%,106%,106%,104%
CC[C@]12C=CCN3CC[C@@]4(c5cc(NC(=O)CCC(=O)OCc6cn(Cc7ccc(F)cc7)nn6)c(OC)cc5N(C)[C@H]4[C@@](O)(C(=O)OC)[C@@H]1OC(C)=O)[C@@H]32,102%,108%,101%,104%,96.4%,96.3%,106%,103%
C[C@@H]1CCC[C@H]1CC(N)C(=O)O (stereo not given in full),106%,106%,98.6%,102%,91.7%,95.7%,103%,106%
Cc1ccc(-c2nc3nc(-c4ccccc4)nc(N4CCNCC4)c3o2)cc1,-68.4% (active),-71.9% (active),-87.4% (active),-69.4% (active),-66.2% (active),-77.1% (active),-86.8% (active),-87.9% (active)
COC(=O)c1ccc2c(c1)C(=O)c1c-2n(CCCN)c(=O)c2cc([N+](=O)[O-])ccc12,-80.3% (active),-100% (active),-90.9% (active),-100% (active),-87.8% (active),-100% (active),-94.9% (active),-97.2% (active)
Cc1ccc(-c2nc3nc(-c4ccc(F)cc4)nc(N4CCNCC4)c3o2)cc1,-27.4% (active),99.5%,66%,-79.3% (active),-74.2% (active),-92.1% (active),19.4%,-83.7% (active)
